From PubChem
In the library only some 3.5% were active in any assay of this set; here they are far more common.
MITF inh = MITF inhibitors, primary screen, biochemical, AlphaScreen, human; Microphthalmia-associated transcription factor (Homo sapiens), O75030; AlphaScreen MITF homodimerization, bead proximity signal; 650,000 tested, 0.91% active; inhibition, % at 2.6 µM; in the data active = inhibition above about 50%;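 note: 0% = vehicle wells with protein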
Target sequence (O75030 whole entry, looked up): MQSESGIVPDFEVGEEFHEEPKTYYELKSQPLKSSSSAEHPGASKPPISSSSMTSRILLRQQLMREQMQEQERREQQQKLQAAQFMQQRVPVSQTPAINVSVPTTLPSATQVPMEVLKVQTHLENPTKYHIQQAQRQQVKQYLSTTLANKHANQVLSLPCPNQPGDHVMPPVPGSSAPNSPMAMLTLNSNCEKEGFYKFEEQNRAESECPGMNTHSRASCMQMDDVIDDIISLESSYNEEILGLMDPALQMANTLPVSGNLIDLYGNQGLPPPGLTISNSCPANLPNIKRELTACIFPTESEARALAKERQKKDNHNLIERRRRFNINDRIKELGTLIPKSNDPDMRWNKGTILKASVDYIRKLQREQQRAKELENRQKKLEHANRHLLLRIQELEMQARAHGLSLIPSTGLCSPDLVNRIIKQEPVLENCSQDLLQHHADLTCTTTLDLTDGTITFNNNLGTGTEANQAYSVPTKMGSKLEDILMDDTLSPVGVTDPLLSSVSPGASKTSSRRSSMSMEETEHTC
FBW7 activator = FBW7 E3 ligase activators, primary screen, biochemical, AlphaScreen, human; 650,000 tested, 0.13% active; AlphaScreen FBW7–phospho-cyclin E peptide binding, activator screen; normalized activity (activation), % at 26.1 µM; AID 1259310, 2017; in the data active = normalized activity above about 1.9%;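 note: purified mutant Fbw7 with reduced substrate affinity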
TEAD-YAP inh = TEAD-YAP interaction inhibition, primary screen, TEAD-YAP interaction inhibitor project, luminescence, HEK-TIYL cells; TEAD-Gal4/YAP UAS-luciferase luminescence; inhibition, % at 9.12 µM; 640,000 tested, 1.4% active; AID 1259422, 2018; in the data active = inhibition above about 32%;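 note: 0% = median of test compound wells and 100% = reference inhibitor wells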
GPR151 ag = activators of human GPR151, primary screen, cell-based, PathHunter beta-arrestin, luminescence; PathHunter beta-arrestin GPR151 cells; activation, % at 11.2 µM; 650,000 tested, 1% active; in the data active = activation above about 4.9%;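 note: 0% = median of compound wells and 100% = cells with positive control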
GPR151 conf act = GPR151 activators, triplicate retest, confirmation, cell-based, PathHunter beta-arrestin, luminescence. shares compounds with GPR151 ag. GPR151 PathHunter beta-arrestin cells, 90 min; % of EA-reagent control over plate median. activation, % at 11.2 µM. 6,700 tested, under 10 active. AID 1508609, 2020;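 active = mean percent activation across replicates above the confirmation screen cutoff of 4.91%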
GPR119 ag = GPR119 activators in beta-arrestin cells, counter-screen for GPR151 activator project, cell-based, PathHunter beta-arrestin, luminescence, triplicate. 6,700 tested, 0.3% active. AID 1508611, 2020. activation, % at 11.2 µM. shares compounds with GPR151 ag. 90 min; 0 = compound-well median, 100 = enzyme-acceptor control;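 active = mean percent activation in the counterscreen above 29.09%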;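 note: counterscreen on off-target GPR119 to flag nonselective hits from the GPR151 activator screen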
* = called active by the depositor.

`Cc1ccc(C2OC3(C(=O)c4ccccc4C3=O)C(c3ccccc3)C23C(=O)c2ccccc2C3=O)cc1` (stereo not drawn) gave MITF inh 1, FBW7 activator 0, TEAD-YAP inh 9 and GPR151 ag 0.
For COc1ccccc1CCNS(=O)(=O)c1cn(C)c(=O)n(C)c1=O the results were MITF inh -4, FBW7 activator 0, TEAD-YAP inh 6 and GPR151 ag 3.
For Cc1nc(Cl)c(C(=O)NCc2ccccc2)c(C)c1Cl the results were MITF inh -5, FBW7 activator 0, TEAD-YAP inh 1 and GPR151 ag -1.
COc1ccc(-n2c(C)nc3cc(C(=O)NCCc4ccc(OC)c(OC)c4)ccc32)cc1 was read as MITF inh -26, FBW7 activator 0, TEAD-YAP inh -20 and GPR151 ag 0.
`Cc1sc(NC(=O)c2cccnc2)nc1-c1ccc2c(c1)CCN2C(=O)CC(C)(C)C` gave MITF inh 26, FBW7 activator 0, TEAD-YAP inh 0 and GPR151 ag -1.
`CCOC(=O)CNC(=S)N(Cc1ccc(F)cc1)C1CCCCC1` gave MITF inh 38, FBW7 activator 0, TEAD-YAP inh -5 and GPR151 ag -1.
For CCCCCn1c(SCc2ccncc2)nc2cc(C(=O)NCc3cccc(Cl)c3)ccc2c1=O the results were MITF inh 5, FBW7 activator 0, TEAD-YAP inh 2, GPR151 ag 5.1*, GPR151 conf act -1 and GPR119 ag -11.
Screening OC1CCN(Cc2c(F)cccc2F)CC1 returned MITF inh -2, FBW7 activator 0, TEAD-YAP inh 2, GPR151 ag 5.9*, GPR151 conf act 0 and GPR119 ag 2.
`CC(OC(=O)c1ccco1)C(=O)NCc1ccccc1` (stereo not drawn) gave MITF inh 22, FBW7 activator 0, TEAD-YAP inh 1 and GPR151 ag 0.
c1ccc(Oc2ccc(-c3[nH]c(-c4ccccc4)nc3-c3ccccc3)cc2)cc1 was read as MITF inh 5, FBW7 activator 0, TEAD-YAP inh 0, GPR151 ag 5.3*, GPR151 conf act 1 and GPR119 ag 5.
Screening Cc1cnc(N2CCOCC2)nc1Nc1ccc(Oc2ccccc2)cc1 returned MITF inh -3, FBW7 activator 0, TEAD-YAP inh -17, GPR151 ag 6.6*, GPR151 conf act -1 and GPR119 ag -1.
`CC(C)N(CCNc1nc(Nc2cccc(N(C)C)c2)nc2c1ncn2-c1ccsc1)C(C)C` gave MITF inh 9, FBW7 activator 0, TEAD-YAP inh 2, GPR151 ag 5.7*, GPR151 conf act -1 and GPR119 ag -13.
For Cc1ccc(N2CC(C(=O)Nc3ccccc3C(=O)NCCc3ccccc3)CC2=O)cc1 (stereo not drawn) the results were MITF inh 9, FBW7 activator 0, TEAD-YAP inh -10, GPR151 ag 5.3*, GPR151 conf act -1 and GPR119 ag -8.
CC(C)CCn1c(=O)c2sccc2n2c(CCCC(=O)NC3CC3)nnc12 was read as MITF inh 4, FBW7 activator 0, TEAD-YAP inh 6, GPR151 ag 5.0*, GPR151 conf act 1 and GPR119 ag 1.
N=c1c2c(-c3ccccc3)c(-c3ccccc3)oc2ncn1Cc1ccccc1 was read as MITF inh 5, FBW7 activator 1, TEAD-YAP inh -8 and GPR151 ag 0.
Screening COc1ccc(NC(=O)CNCCN2CCCCC2)cc1 returned MITF inh 22, FBW7 activator 0, TEAD-YAP inh -5 and GPR151 ag -1.
O=C(CSc1nc2ccccc2c(=O)n1CCC1=CCCCC1)NCCc1ccccc1 was read as MITF inh -1, FBW7 activator 0, TEAD-YAP inh -9, GPR151 ag 6.4*, GPR151 conf act 0 and GPR119 ag -5.
For CCCC1CCC(c2ccc(C(=O)Nn3c(-c4cccc(C)c4)nc4ccccc4c3=O)cc2)CC1 (stereo not drawn) the results were MITF inh 7, FBW7 activator 0, TEAD-YAP inh -17 and GPR151 ag -2.
